# From PubChem BioAssay (NCATS)
# Results filed as inconclusive are left out. A number with no mark means an inactive call. Calls come from the whole dose curve; as a rule, active = well fitted inhibition curve with a large enough effect; inconclusive = small, poorly fitted or top-dose-only effect; inactive = no such curve, though single readings can be large or run the other way.
# Experiment: Counterscreen for APE1 Inhibitors: Fluorescent Dye Displacement Validation Assay (AID 1707);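 note: plate controls were ThO with dsDNA and no compound for no effect and ThO without dsDNA for full effect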
# Conditions: fluorescent dye displacement from DNA; series mostly up to 57.1 µM; activity change, negative = inhibition: at the top concentration
# From the text: In order to distinguish true inhibitors of DNA-processing enzymes from promiscuous DNA-binding compounds among screening assay hits, we developed a homogeneous and miniaturized assay based on fluorescent dye displacement test as originally described by Tse and Boger (Accounts of Chemical Research (2004) 37: 61-69). The assay is based on the strong enhancement of fluorescence when Thiazole Orange (ThO) binds to double-stranded DNA: conversely, in the presence of a DNA-binding compound, Thiazole Orange is displaced from the DNA and its fluorescence is reduced.
# Buffer. 50 mM Tris-HCl (pH7.5) containing 50mM NaCl, 2 mM MgCl2, and 0.01% Tween-20.
# Buffer containing 250 nM ThO in columns 3 and 4 as negative control (no dsDNA).
# Reaction mixture: 250 nM ThO and 50 nM dsDNA at final concentration dispensed throughout the plate: in columns 1, 2, 5-48. Column 1 is neutral (100% activity).
# 5''TAMRA- TC ACC FTC GTA CGA CTC
# 3'' AG TGG GAG CAT GCT GAG
# where F denotes tetrahydrofuran.
# Control: Pintool transfer of control compound WB64 (W4761, Sigma-Aldrich) to column 2 of all assay plates as a two-fold 16-point dilution in duplicate (concentration range 5.75 uM - 0.175 nM).
# Four uL of reaction mixtures were dispensed to 1536-well Greiner black solid bottom plates. Compounds (23 nL) were transferred […] in order to measure the endpoint fluorescence using 480 nm excitation and 540 nm emission fluorescence protocol.
row,SMILES,"activity change, negative = inhibition"
1,Brc1c(NC2=NCCN2)ccc2nccnc12,2.55%
2,NC(N)=NC(=O)Cc1c(Cl)cccc1Cl,-0.0809%
3,COc1cc2c(cc1OC)-c1cc(=Nc3c(C)cc(C)cc3C)n(C)c(=O)n1CC2,-2.24%
4,Cc1ccc(=O)n(-c2ccccc2)c1,1.02%
5,O=C1CC2(CCCC2)CC(=O)N1CCCCN1CCN(c2ncccn2)CC1,-1.16%
6,Cc1ccc(S(=O)(=O)NC(=O)NN2CCCCCC2)cc1,0.598%
7,CN(C)CCN(Cc1cccs1)c1ccccn1,0.434%
8,O=C(O)CP(=O)(O)O,1.36%
9,C[N+](C)(C)CCOC(=O)CCC(=O)OCC[N+](C)(C)C,3.38%
10,CCNC(=O)N1CCN(CCCC(c2ccc(F)cc2)c2ccc(F)cc2)CC1,-1.74%
11,CCCC(C(=O)OCCN(CC)CC)(c1ccccc1)c1ccccc1,0.0355%
12,CCCCCN(CCCCC)C(=O)C(CCC(=O)O)NC(=O)c1ccc(Cl)c(Cl)c1 (stereo not given),0.0459%
13,O=C(O)CN(CCOCCOCCN(CC(=O)O)CC(=O)O)CC(=O)O,-0.162%
14,CN(C)CCCN1c2ccccc2Sc2ccccc21,0.414%
15,COC(=O)[C@H]1[C@H]2C[C@@H]3c4[nH]c5cc(OC)ccc5c4CCN3C[C@H]2C[C@@H](OC(=O)c2cc(OC)c(OC)c(OC)c2)[C@@H]1OC,177%
16,CN(C)CCCN1c2ccccc2Sc2ccc(C(F)(F)F)cc21,0.263%
17,CN(C)CC[C@@H](c1ccc(Br)cc1)c1ccccn1,-1.43%
18,Cc1cc(C)c(/C=C2\C(=O)Nc3ccccc32)[nH]1,403%
19,NC(Cc1ccc(Cl)cc1)C(=O)O (stereo not given),2.81%
20,CN(C)CCOC(=O)COc1ccc(Cl)cc1,-0.744%

row,SMILES,"activity change, negative = inhibition"
1,CNCCC(Oc1ccccc1OC)c1ccccc1 (stereo not given),-0.393%
2,C[C@H](CS)C(=O)N1CCC[C@H]1C(=O)O,0.738%
3,NCCCNCCSP(=O)(O)O,1.8%
4,O=C(CCCN1CCC(O)(c2cccc(C(F)(F)F)c2)CC1)c1ccc(F)cc1,-0.627%
5,Nc1ncn([C@@H]2O[C@H](CO)[C@@H](O)[C@H]2O)c(=O)n1,2.34%
6,COC(=O)C1=C(C)NC(C)=C(C(=O)OCCN(C)Cc2ccccc2)C1c1cccc([N+](=O)[O-])c1 (stereo not given),0.0506%
7,O=C(O)CN(CCN(CC(=O)O)CC(=O)O)CCN(CC(=O)O)CC(=O)O,-0.564%
8,OCCN1CCN(CC/C=C2/c3ccccc3Sc3ccc(C(F)(F)F)cc32)CC1,-1.14%
9,CCCN1C[C@H](CSC)C[C@@H]2c3cccc4[nH]cc(c34)C[C@H]21,2.21%
10,CN(C)C(=O)Oc1cccc([N+](C)(C)C)c1,-0.748%
11,NC(=O)c1ncn([C@@H]2O[C@H](CO)[C@@H](O)[C@H]2O)c1O,2.24%
12,N[C@@H](COP(=O)(O)O)C(=O)O,-0.602%
13,C(=C\c1ccccc1)/CN1CCN(C(c2ccccc2)c2ccccc2)CC1,1.88%
14,Cc1nc2c([nH]1)c(=O)n(C)c(=O)n2Cc1ccco1,1.28%
15,COC(=O)[C@@H](N)Cc1ccc(O)c(O)c1,7.93%
16,CC(=O)Nc1nnc(S(N)(=O)=O)s1,1.31%
17,Cc1nnc(SCC2=C(C(=O)O)N3C(=O)[C@@H](NC(=O)Cn4cnnn4)[C@H]3SC2)s1,3.65%
18,C=CCc1ccccc1OCC(O)CNC(C)C (stereo not given),-0.627%
19,COCC(=O)O[C@]1(CCN(C)CCCc2nc3ccccc3[nH]2)CCc2cc(F)ccc2[C@@H]1C(C)C,-3.01%
20,CN(C)C(=O)Oc1ccc[n+](C)c1,1.68%
